Experimental data reported in the supplement of paper PMC11417369.
± gives the standard deviation of the averaged measurements. In all, about 25,000 sequences were measured (“ln(normalized median fluorescence intensity)”: median about 8.9, highest 2% from about 10 on). The sample as a whole holds a higher share of the highest values than the screen did.

What follows are sequences tested on PfAP2-LT AP2 domain (GST-tagged) (assay: gcPBM binding intensity (ln(normalized median fluorescence intensity)); higher = stronger DNA binding).
Summary of the method: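 For binding intensity, the highest Masliner-normalised natural-log median intensity across replicate spots of either probe orientation was taken. Protein bound to the array was stained with Alexa488 anti-GST antibody and scanned at 488 nm. The protein, GST-tagged P. falciparum DNA-binding domains from E. coli at about 25 μg on average, had been applied for 1 h to an Agilent 4 × 180k array of primer-extended double-stranded 36-bp intergenic genomic probes and negative controls.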
For “AAAAAAAAAAAAAACACACACACACGCACATATACA [CACACA_site7288]”, the “gcPBM binding intensity (ln)” value was 10.1 ± 0.3.
“TATATTATTTATATTTGTACACAGCGATATGAAATA [XGTACX_site987]” was tested, and the “gcPBM binding intensity (ln)” value was 8.56 ± 0.46.
“TTTATTTATTATTGTTGTACACTTTTTATAAAAAAA [XGTACX_site5114]” was tested, and the “gcPBM binding intensity (ln)” value was 8.57 ± 0.53.
For “TATATATATATATATATATATATATATGTGTATGTA [TGCATGCA_negctrl_site255]”, the “gcPBM binding intensity (ln)” value was 10.2 ± 0.26.
With “ACAAGGAATATATAAGATAATTTTAAATATAACACG [CACACA_negctrl_site1734]” the “gcPBM binding intensity (ln)” value was 8.73 ± 0.51.
With “ATAAAACAAAGACACACACACATACACAAAAAAAAA [CACACA_site7752]” the “gcPBM binding intensity (ln)” value was 9.99 ± 0.42.
In the case of “ATAAATAAAATATGCACACAAATATAGGAAACAACA [CACACA_site2561]”, the “gcPBM binding intensity (ln)” value is reported as 9.38 ± 0.38.
“AGGACACATATATGCAAAAAAAAAAAAAAAAAAAAA [TGCATGCA_negctrl_site427]” was tested, and the “gcPBM binding intensity (ln)” value was 8.41 ± 0.59.
“AAGAAAAGCATAGATGCACACATATATATATATATA [CACACA_site8675]” was tested, and the “gcPBM binding intensity (ln)” value was 10.2 ± 0.32.
“AGAAAAAAAAAACACACACACACACCCTCAATATAA [CACACA_site39]” was tested, and the “gcPBM binding intensity (ln)” value was 10.1 ± 0.11.
In the case of “AAAAAAAATAGACACACACACATACACATAAATATA [CACACA_site7742]”, the “gcPBM binding intensity (ln)” value is reported as 9.82 ± 0.38.
With “AATATATCAAAAATTGGATAGTTTCTTATAAAAAAT [CACACA_negctrl_site39]” the “gcPBM binding intensity (ln)” value was 8.43 ± 0.46.
With “TAAAATTTATAAACTACACACATATATATAGTAATA [CACACA_site3728]” the “gcPBM binding intensity (ln)” value was 8.8 ± 0.42.
In the case of “TGAACAACTATTACTGCACACATTCTTACACTATAT [CACACA_site4533]”, the “gcPBM binding intensity (ln)” value is reported as 9.41 ± 0.45.
In the case of “AATAACCACAGACACACACACATATAAATATAAATA [CACACA_site7631]”, the “gcPBM binding intensity (ln)” value is reported as 10 ± 0.46.
With “TATATAAATGGACACACACACACCTTATAATTATTA [CACACA_site6093]” the “gcPBM binding intensity (ln)” value was 10 ± 0.38.
In the case of “AACATACATAGACACACACACACACGCACACGCACA [CACACA_site6373]”, the “gcPBM binding intensity (ln)” value is reported as 10.35 ± 0.071.
“AAATATATTATAAATTGTACGTTTATATATATTATT [XGTACX_site5110]” was tested, and the “gcPBM binding intensity (ln)” value was 8.69 ± 0.47.
For “AAAAAAATTACATATCCATTTTAACATAATAAATAG [GTGCAC_negctrl_site618]”, the “gcPBM binding intensity (ln)” value was 8.33 ± 0.45.
For “AAAAAAATTTGGCATACACACACACCCCCACCCACA [CACACA_site8094]”, the “gcPBM binding intensity (ln)” value was 10.41 ± 0.05.
With “TACACAAAAATAAACACACACACATATAAATAAATA [CACACA_site6599]” the “gcPBM binding intensity (ln)” value was 9.76 ± 0.3.
With “AAAATCACAAGACACACACACACAAAAAAAAAAAAA [CACACA_site6791]” the “gcPBM binding intensity (ln)” value was 9.94 ± 0.58.
For “ATATAAATAACGTGTACACACATATGTATTTATATA [CACACA_site6520]”, the “gcPBM binding intensity (ln)” value was 9.12 ± 0.31.
In the case of “ATTATGCACGGACACACACACACACCCCTAAAAAAT [CACACA_site5426]”, the “gcPBM binding intensity (ln)” value is reported as 10.1 ± 0.32.
In the case of “TATAAAAAGCATAACACACACATGTCAATATATATA [CACACA_site1111]”, the “gcPBM binding intensity (ln)” value is reported as 9.31 ± 0.35.
“AACTTACTTGGACATACACACATATATATATATATA [CACACA_site2978]” was tested, and the “gcPBM binding intensity (ln)” value was 9.78 ± 0.3.
In the case of “TTTCTAATTTATATCACACACATATATAAATAGTAA [CACACA_site6156]”, the “gcPBM binding intensity (ln)” value is reported as 8.72 ± 0.42.
“TATATATATATAGACACACACACACCCATATATATA [CACACA_site4117]” was tested, and the “gcPBM binding intensity (ln)” value was 9.94 ± 0.23.
With “AACTATTACTTTCTTTCACACATTTTTTTTTTTTTT [CACACA_site5355]” the “gcPBM binding intensity (ln)” value was 8.94 ± 0.59.
“AATATAAATAAAAACACACACACACGGATATTTATA [CACACA_site7134]” was tested, and the “gcPBM binding intensity (ln)” value was 10 ± 0.25.
For “ATAATATGAAAACACACACACACACTAGAAAAAAAA [CACACA_site5153]”, the “gcPBM binding intensity (ln)” value was 10.2 ± 0.27.
With “ATTATACACGCGCGCACACACAACAAAAAAAAAAAA [CACACA_site7630]” the “gcPBM binding intensity (ln)” value was 9.43 ± 0.48.
“CATAAATACATACATACACACATATATATATATATA [CACACA_site2106]” was tested, and the “gcPBM binding intensity (ln)” value was 9.88 ± 0.085.
For “ATATATATTTAAAGATGTACATAATGAAATGGTTAT [XGTACX_site4706]”, the “gcPBM binding intensity (ln)” value was 9.01 ± 0.47.
For “TATAAAATTACATTTTGTCATTTATTTTTTCCCACT [TGCATGCA_negctrl_site110]”, the “gcPBM binding intensity (ln)” value was 8.54 ± 0.63.
In the case of “TAATAAAGTGAATAATGTACATTTTATTTATTATAT [XGTACX_site6614]”, the “gcPBM binding intensity (ln)” value is reported as 8.62 ± 0.45.
With “TATATTTATATATGTTGTACTCTCCAATAATATTCC [XGTACX_site4438]” the “gcPBM binding intensity (ln)” value was 8.76 ± 0.52.
“AAATAAAATAAAACAACACACACGAATGTATAAATA [CACACA_site885]” was tested, and the “gcPBM binding intensity (ln)” value was 9.45 ± 0.33.
In the case of “ATACGACAAATATAAAGTACAAGCTTGGTTTTTATA [XGTACX_site8103]”, the “gcPBM binding intensity (ln)” value is reported as 8.88 ± 0.59.
“TATGCTACATTATATGTACACACATATACATATATA [CACACA_site8199]” was tested, and the “gcPBM binding intensity (ln)” value was 9.11 ± 0.42.
“TATACATACTCACCCACACACAAAAAAAAAAAAAAA [CACACA_site862]” was tested, and the “gcPBM binding intensity (ln)” value was 9.28 ± 0.47.
“GCATCGATCAAACATACACACATGGTTAATAAAAAT [CACACA_site8651]” was tested, and the “gcPBM binding intensity (ln)” value was 9.24 ± 0.47.
In the case of “AAAACAGACAAACACACACACACATATATATATATA [CACACA_site3393]”, the “gcPBM binding intensity (ln)” value is reported as 10.37 ± 0.071.
In the case of “CGTGGGAGCGGACACACACACACACCCATATATATA [CACACA_site4340]”, the “gcPBM binding intensity (ln)” value is reported as 9.86 ± 0.41.
In the case of “CGCACACGCAGACACACACACACATATAAATAAATA [CACACA_site7101]”, the “gcPBM binding intensity (ln)” value is reported as 9.74 ± 0.37.
With “TAAAAAAAAACATGTGCACACGTTTTATCTACATAA [CACACA_site2336]” the “gcPBM binding intensity (ln)” value was 10.1 ± 0.32.
In the case of “TCATAGTATAGACACACACACACACGCATATAAATA [CACACA_site6915]”, the “gcPBM binding intensity (ln)” value is reported as 9.92 ± 0.13.
For “AAAAAAAAAAAAGAAACACACACATATATATATATA [CACACA_site8525]”, the “gcPBM binding intensity (ln)” value was 9.94 ± 0.3.
In the case of “TATATATATATATATATATATATATATATATGTTGT [TGCATGCA_negctrl_site24]”, the “gcPBM binding intensity (ln)” value is reported as 10.24 ± 0.085.
